Inconclusive results are not listed. Active and inactive are the calls of the source. Rule for the calls: active = hit-call score of the fitted dose curve at least 0.9, where 1 is the maximum; inconclusive = response in the unintended direction; inactive = score below 0.9.

For the assay, the system named is rainbow trout Peroxisome Proliferator-activated Receptor gamma (PPARg), gene 110528708. Put plainly: ATG_rtPPARg_EcoTox2: Attagene TRANS-FACTORIAL EcoTox-2 HepG2 Assay for rainbow trout Peroxisome Proliferator-activated Receptor gamma (PPARg). The procedure: ATG_EcoTox2 is a cell-based, multiplexed assay created by modifying the existing Attagene TRANS-FACTORIAL system to include a panel of nuclear receptors from some or all the following species: human (Homo sapiens), african clawed frog (Xenopus laevis), rainbow trout (Oncorhynchus mykiss), japanese medaka (Oryzias latipes), and zebrafish (Danio rerio). The ECOTOX2-FACTORIAL format uses HepG2, a human liver cell line, with measurements taken at 24 hours after chemical dosing in a 24-well plate. ATG_rtPPARg_EcoTox2 is one of 29 assay components calculated in the ATG_EcoTox2 assay. It is designed to make measurements of mRNA induction, a form of inducible reporter, as detected with fluorescence intensity signals by Reverse transcription polymerase chain reaction (RT-PCR) and Capillary electrophoresis technology.The assay endpoint ATG_rtPPARg_EcoTox2 was analyzed in the positive analysis fitting direction relative to DMSO as the negative control and baseline of activity. Using a type of inducible reporter, measures of mRNA for gain-of-signal activity can be used to understand the reporter gene at the transcription factor-level as they relate to the gene PPARg. Furthermore, this assay endpoint can be referred to as a primary readout, because this assay has produced multiple assay endpoints where this one serves a reporter gene function. To generalize the intended target to other relatable targets, this assay endpoint is annotated to the nuclear receptor intended target family, where the subfamily is non-steroidal.
Human liver HepG2 cells are transiently transfected with multiple reporter transcription units (MRTUs) in 6-well plates using FuGene 6 reagent (Roche; 3 ml FuGene/1 mg DNA). The MRTU constructs are regulated by a cis-regulating element (promoter). Each RTU expresses a GAL4-UAS that regulates the transcription of a nearby target reporter gene sequence. A major difference between the CIS and TRANS system is that in CIS activities of endogenous TFs are measured, whereas the TRANS assay evaluates changes in activities of exogenous, chimeric NR-Gal4 proteins. […] At the end of 24 hour incubation, total RNA was isolated using TriZol reagent (Invitrogen). The isolated RNA is then reverse-transcribed using oligo(dT) primer and Mo-MLV reverse transcriptase (Invitrogen) with DNAse I (Ambion) treatment for 30 min. The one-tenth of the produced cDNA was amplified by PCR using Taq DNA polymerase (Invitrogen) and two reporter sequence-specific primers. […] The fragments were purified using Qiaquick PCR columns (Qiagen), analyzed on an ABI 3130xL genetic analyzer (Applied Biosystems) with peak positions identified by using a set of X-rhodamine (ROX)-labeled MapMarker1000 molecular weight standards (BioVentures). […]
With `CC(C)OC(=O)C(C)(C)Oc1ccc(C(=O)c2ccc(Cl)cc2)cc1`, the compound was called inactive.
As for `Cc1ccc(C)c(OCCCC(C)(C)C(=O)O)c1`, the compound was classed as inactive.
As to `C[C@]12C=CC(=O)C=C1CC[C@@H]1[C@@H]2C(=O)C[C@@]2(C)[C@H]1CC[C@]2(O)C(=O)CO`, the compound was classed as inactive.
For `CC(C)(Oc1ccc(Cl)cc1)C(=O)O`, the compound was classed as inactive.

Values taken from PubChem BioAssay AID2284352 (EPA ToxCast).
